Measurements reported in PubChem BioAssay (EPA / NIEHS).
Records with an inconclusive call do not appear. Active and inactive are the calls of the source. Rule for the calls, unless noted: active = hit-call score of the fitted dose curve at least 0.9, where 1 is the maximum; inactive = score below 0.9.

Legend:
[1] = target: human RAR-related Orphan Receptor beta (RORb), RORB (gene 6096) (UniProt Q92753); test: ATG_RORb_TRANS: Attagene TRANS-FACTORIAL HepG2 Assay for human RAR-related Orphan Receptor beta (RORb) (AID 2283010; active = hit-call score of the fitted dose curve at least 0.9, where 1 is the maximum)
human RAR-related Orphan Receptor beta (RORb), RORB (gene 6096), sequence (Q92753 whole entry, looked up, the tested form may be a part): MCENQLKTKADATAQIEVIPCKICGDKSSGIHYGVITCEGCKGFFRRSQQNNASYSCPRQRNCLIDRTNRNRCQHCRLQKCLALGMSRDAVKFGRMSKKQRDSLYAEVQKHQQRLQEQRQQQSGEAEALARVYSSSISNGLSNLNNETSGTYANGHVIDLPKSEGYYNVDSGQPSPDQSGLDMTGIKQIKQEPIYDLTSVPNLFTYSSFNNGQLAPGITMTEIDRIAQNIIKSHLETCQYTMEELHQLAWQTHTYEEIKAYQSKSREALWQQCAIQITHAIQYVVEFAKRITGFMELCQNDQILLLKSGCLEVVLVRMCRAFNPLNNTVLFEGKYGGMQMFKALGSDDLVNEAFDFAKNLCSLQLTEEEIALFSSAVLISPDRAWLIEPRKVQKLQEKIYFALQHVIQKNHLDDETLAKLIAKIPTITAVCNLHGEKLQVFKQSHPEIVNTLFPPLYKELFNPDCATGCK
Summary of the method: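 Transfect HepG2 with multiple GAL4-UAS reporter transcription units; dose chemicals for 24 h; isolate RNA, reverse-transcribe and PCR-amplify reporter sequences; label, digest and resolve fragments by capillary electrophoresis; fit increases relative to DMSO.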

[2] = target: human Retinoid X Receptor beta (RXRb), RXRB (gene 6257) (UniProt P28702); test: ATG_RXRb_TRANS: Attagene TRANS-FACTORIAL HepG2 Assay for human Retinoid X Receptor beta (RXRb) (AID 2283013; active = hit-call score of the fitted dose curve at least 0.9, where 1 is the maximum)
human Retinoid X Receptor beta (RXRb), RXRB (gene 6257), sequence (P28702 whole entry, looked up, the tested form may be a part): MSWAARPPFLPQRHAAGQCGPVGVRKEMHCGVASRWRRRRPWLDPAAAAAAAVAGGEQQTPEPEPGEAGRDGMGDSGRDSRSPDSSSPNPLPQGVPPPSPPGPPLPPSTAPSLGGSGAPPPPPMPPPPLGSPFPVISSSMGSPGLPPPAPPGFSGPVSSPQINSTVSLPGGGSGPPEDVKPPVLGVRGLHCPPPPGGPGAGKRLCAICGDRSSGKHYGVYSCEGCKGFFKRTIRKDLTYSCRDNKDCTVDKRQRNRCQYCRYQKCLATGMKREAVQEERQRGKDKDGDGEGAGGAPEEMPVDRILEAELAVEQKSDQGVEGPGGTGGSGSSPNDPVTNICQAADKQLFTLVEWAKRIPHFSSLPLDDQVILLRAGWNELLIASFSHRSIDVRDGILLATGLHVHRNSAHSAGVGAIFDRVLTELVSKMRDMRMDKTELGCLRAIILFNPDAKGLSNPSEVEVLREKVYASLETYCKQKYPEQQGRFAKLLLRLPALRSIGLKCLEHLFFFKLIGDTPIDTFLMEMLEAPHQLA
Summary of the method: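 Chimeric receptor-Gal4 activity was assessed in transiently transfected human HepG2 cells after 24 h exposure. Transcripts from GAL4-UAS reporters were quantified by fluorescent RT-PCR and capillary electrophoresis, with DMSO as negative control and baseline.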

[3] = target: human Thyroid Receptor alpha (THRa1), THRA (gene 7067) (UniProt P10827); test: ATG_THRa1_TRANS: Attagene TRANS-FACTORIAL HepG2 Assay for human Thyroid Receptor alpha (THRa1) (AID 2283014; active = hit-call score of the fitted dose curve at least 0.9, where 1 is the maximum)
human Thyroid Receptor alpha (THRa1), THRA (gene 7067), sequence (P10827 whole entry, looked up, the tested form may be a part): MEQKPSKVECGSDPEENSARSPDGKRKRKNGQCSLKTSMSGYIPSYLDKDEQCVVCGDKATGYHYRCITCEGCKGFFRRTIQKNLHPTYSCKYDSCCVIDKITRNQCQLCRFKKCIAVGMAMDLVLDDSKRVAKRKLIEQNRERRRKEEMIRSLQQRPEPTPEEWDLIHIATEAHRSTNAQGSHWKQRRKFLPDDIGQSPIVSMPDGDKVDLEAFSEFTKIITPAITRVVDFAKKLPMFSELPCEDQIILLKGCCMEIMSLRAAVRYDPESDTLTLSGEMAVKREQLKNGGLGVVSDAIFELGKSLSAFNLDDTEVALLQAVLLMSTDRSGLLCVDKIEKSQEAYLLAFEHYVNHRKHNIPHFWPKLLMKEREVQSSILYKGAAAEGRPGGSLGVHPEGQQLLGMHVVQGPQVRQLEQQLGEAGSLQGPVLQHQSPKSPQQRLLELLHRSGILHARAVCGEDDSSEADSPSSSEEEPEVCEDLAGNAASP
Summary of the method: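 Transient HepG2 transfection, NR-Gal4 chimera driving GAL4-UAS reporters; 24 h compound exposure; total RNA, oligo(dT) RT, PCR, fluorescent primer extension, capillary electrophoresis. Upward direction vs DMSO control.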

[4] = read-out: E-selectin (Homo sapiens) (UniProt P16581); test: BSK_3C_Eselectin: BioMAP Diversity Plus: 3C Assay for Eselectin Biomarker Activity (AID 2283015); conditions: primary human endothelial cells (HUVEC); actives raise or lower the signal
Summary of the method: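 HUVEC, 3C stimulation; compound exposure 24 h; E-selectin by ELISA; gain- or loss-of-signal fitted bidirectionally vs DMSO baseline.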

[5] = read-out: Interleukin-1 alpha (IL1a), IL1A (gene 3552); test: BSK_BE3C_IL1a: BioMAP Diversity Plus: BE3C Assay for Interleukin-1 alpha (IL1a) Biomarker Activity (AID 2283016); conditions: primary human bronchial epithelial cells; actives raise or lower the signal
Summary of the method: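 Signal from IL-1a ELISA, taken 24 h after chemical dosing of human bronchial epithelial cells, is compared with DMSO as baseline using bidirectional curve fitting.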

[6] = read-out: Monocyte Chemoattractant Protein-1 (MCP1), CCL2 (gene 6347); test: BSK_3C_MCP1: BioMAP Diversity Plus: 3C Assay for Monocyte Chemoattractant Protein-1 (MCP1) Biomarker Activity (AID 2283017); conditions: primary human endothelial cells (HUVEC); actives raise or lower the signal
Summary of the method: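 HUVEC, 3C system; 24 h chemical exposure; MCP-1 by ELISA; bidirectional curve fit vs DMSO baseline.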

[7] = read-out: Monocyte Chemoattractant Protein-1 (MCP1), CCL2 (gene 6347); test: BSK_4H_MCP1: BioMAP Diversity Plus: 4H Assay for Monocyte Chemoattractant Protein-1 (MCP1) Biomarker Activity (AID 2283018); conditions: primary human endothelial cells (HUVEC); actives raise or lower the signal
Summary of the method: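 Endothelial cells from umbilical vein were treated with test chemical, then after 24 h MCP-1 levels were quantified by ELISA; endpoint values came from bidirectional fitting with DMSO as baseline of activity.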

[8] = read-out: Human Leukocyte Antigen - DR isotype (HLADR), HLA-DRA (gene 3122); test: BSK_3C_HLADR: BioMAP Diversity Plus: 3C Assay for Human Leukocyte Antigen - DR isotype (HLADR) Biomarker Activity (AID 2283019); conditions: primary human endothelial cells (HUVEC); actives raise or lower the signal
Summary of the method: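 HUVEC, 3C stimulation, 24 h post-dose; HLA-DR by ELISA; bidirectional curve fit vs DMSO baseline; gain or loss of signal scored.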

[9] = read-out: Interleukin-8 (IL8), CXCL8 (gene 3576); test: BSK_3C_IL8: BioMAP Diversity Plus: 3C Assay for Interleukin-8 (IL8) Biomarker Activity (AID 2283020); conditions: primary human endothelial cells (HUVEC); actives raise or lower the signal
Summary of the method: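 Endothelial primary cells of human umbilical vein origin are dosed with chemical; after 24 h the IL-8 biomarker is measured by ELISA, and concentration–response is fitted in both directions versus DMSO.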

[10] = read-out: Monokine induced gamma interferon (MIG), CXCL9 (gene 4283); test: BSK_3C_MIG: BioMAP Diversity Plus: 3C Assay for Monokine induced gamma interferon (MIG) Biomarker Activity (AID 2283021); conditions: primary human endothelial cells (HUVEC); actives raise or lower the signal;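 for AC50: MIG protein level measured by immunoassay in the treated endothelial cultures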
Summary of the method: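 Endothelial primary cells (human umbilical vein) are dosed with test chemical in the 3C system. MIG levels are measured by ELISA at 24 h and fitted in both directions relative to DMSO.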

[11] = BSK_3C_SRB: Viability Assessment in the BioMAP Diversity Plus: 3C Assay (AID 2283023); conditions: primary human endothelial cells (HUVEC);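 note: fitted both ways against DMSO so a hit may be signal rise or drop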
Summary of the method: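 HUVEC, 24 h post-dose; 10% TCA fix, 0.1% SRB stain, A560 nm. Bidirectional curve fit vs DMSO negative control.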

[12] = read-out: Matrix Metallopeptidase 1 (MMP1), MMP1 (gene 4312); test: BSK_BE3C_MMP1: BioMAP Diversity Plus: BE3C Assay for Matrix Metallopeptidase 1 (MMP1) Biomarker Activity (AID 2283024); conditions: primary human bronchial epithelial cells; actives raise or lower the signal
Summary of the method: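 MMP1 signal, measured by ELISA after a 24 h chemical exposure of human primary bronchial epithelial cells, is analysed with bidirectional fitting using DMSO as negative control.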

[13] = BSK_3C_Vis: BioMAP Diversity Plus: 3C Assay for Morphology Visualization (AID 2283025); conditions: primary human endothelial cells (HUVEC);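 note: fitted both ways so gain or loss versus DMSO counts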
Summary of the method: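 Morphology read by light microscopy serves as a background control for the multiplexed 3C assay in human umbilical vein endothelial cells, taken 24 h after dosing, with DMSO as the negative control and bidirectional curve fitting.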

[14] = read-out: Pselectin, SELP (gene 6403); test: BSK_4H_Pselectin: BioMAP Diversity Plus: 4H Assay for Pselectin Biomarker Activity (AID 2283026); conditions: primary human endothelial cells (HUVEC); actives raise or lower the signal
Summary of the method: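 Endothelial primary cells (human umbilical vein) are dosed, incubated 24 h, and assayed for surface P-selectin by ELISA; responses in either direction are fitted relative to the DMSO negative control.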

[15] = BSK_4H_SRB: Viability Assessment in the BioMAP Diversity Plus: 4H Assay (AID 2283027); conditions: primary human endothelial cells (HUVEC);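 note: cells exposed to compound for 24 h before staining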;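 for AC50: curves fitted both ways versus DMSO so AC50 may be loss or gain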
Summary of the method: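 Cytotoxicity readout: sulforhodamine B (0.1%) staining of total protein after 10% TCA fixation, measured at 560 nm in human umbilical vein endothelium at 24 h. DMSO set the baseline; fitting was bidirectional.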

[16] = BSK_BE3C_SRB: Viability Assessment in the BioMAP Diversity Plus: BE3C Assay (AID 2283028); conditions: primary human bronchial epithelial cells;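 for AC50: fitted both ways so AC50 may mark signal gain or loss versus DMSO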
Summary of the method: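 Primary human bronchial epithelium; chemical dosing, 24 h; 10% TCA fix, 0.1% SRB stain, A560; bidirectional fit vs DMSO baseline.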

[17] = read-out: Thrombomodulin, THBD (gene 7056); test: BSK_3C_Thrombomodulin: BioMAP Diversity Plus: 3C Assay for Thrombomodulin Biomarker Activity (AID 2283029); conditions: primary human endothelial cells (HUVEC); actives raise or lower the signal
Summary of the method: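 Endothelial cells from umbilical vein are dosed with test chemical and incubated 24 h. Thrombomodulin is then quantified by ELISA, with DMSO serving as negative control and activity baseline.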

[18] = target: Retinoic acid receptor RXR-alpha (Homo sapiens) (UniProt P19793); test: ATG_RXRa_TRANS: Attagene TRANS-FACTORIAL HepG2 Assay for human Retinoid X Receptor alpha (RXRa) (AID 2283012; active = hit-call score of the fitted dose curve at least 0.9, where 1 is the maximum)
Retinoic acid receptor RXR-alpha (Homo sapiens), sequence (P19793 whole entry, looked up, the tested form may be a part): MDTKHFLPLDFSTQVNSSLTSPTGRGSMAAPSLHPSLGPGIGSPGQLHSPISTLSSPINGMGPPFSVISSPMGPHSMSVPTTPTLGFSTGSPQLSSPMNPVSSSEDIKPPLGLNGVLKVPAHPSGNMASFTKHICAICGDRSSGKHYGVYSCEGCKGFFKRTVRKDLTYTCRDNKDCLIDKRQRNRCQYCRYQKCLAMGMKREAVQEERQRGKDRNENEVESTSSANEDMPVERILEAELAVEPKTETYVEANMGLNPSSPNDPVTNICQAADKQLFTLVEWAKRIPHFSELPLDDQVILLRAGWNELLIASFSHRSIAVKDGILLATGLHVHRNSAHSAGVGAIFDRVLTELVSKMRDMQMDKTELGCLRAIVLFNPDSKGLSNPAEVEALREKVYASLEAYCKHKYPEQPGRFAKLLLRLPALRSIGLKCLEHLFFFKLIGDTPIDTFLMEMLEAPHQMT
Summary of the method: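 Measures exogenous chimeric NR-GAL4 activity in transfected HepG2 liver cells after 24 h of dosing. Induced reporter mRNA was detected by RT-PCR with capillary electrophoresis, and gain of signal was analysed against DMSO.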

[19] = target: human Vitamin D Receptor (VDR), VDR (gene 7421) (UniProt P11473); test: ATG_VDR_TRANS: Attagene TRANS-FACTORIAL HepG2 Assay for human Vitamin D Receptor (VDR) (AID 2283022; active = hit-call score of the fitted dose curve at least 0.9, where 1 is the maximum)
human Vitamin D Receptor (VDR), VDR (gene 7421), sequence (P11473 whole entry, looked up, the tested form may be a part): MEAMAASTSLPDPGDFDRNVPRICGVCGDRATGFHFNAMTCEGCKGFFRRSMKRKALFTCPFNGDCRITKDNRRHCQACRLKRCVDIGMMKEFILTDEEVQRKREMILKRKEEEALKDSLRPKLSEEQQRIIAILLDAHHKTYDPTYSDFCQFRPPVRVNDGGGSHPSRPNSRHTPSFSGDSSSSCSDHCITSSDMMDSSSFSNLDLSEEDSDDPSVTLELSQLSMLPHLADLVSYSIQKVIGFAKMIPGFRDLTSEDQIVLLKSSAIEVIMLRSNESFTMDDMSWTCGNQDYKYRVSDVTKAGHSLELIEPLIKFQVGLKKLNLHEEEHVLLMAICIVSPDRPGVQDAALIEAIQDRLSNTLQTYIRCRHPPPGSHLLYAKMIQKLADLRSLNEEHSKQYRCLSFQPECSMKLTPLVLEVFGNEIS
Summary of the method: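 RT-PCR/capillary electrophoresis read-out of reporter mRNA induction in transiently transfected HepG2; 24 h dosing; chimeric NR-Gal4 (TRANS format); gain-of-signal fit against DMSO baseline.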

[20] = target: human RAR-related Orphan Receptor gamma (RORg), RORC (gene 6097) (UniProt P51449); test: ATG_RORg_TRANS: Attagene TRANS-FACTORIAL HepG2 Assay for human RAR-related Orphan Receptor gamma (RORg) (AID 2283011; active = hit-call score of the fitted dose curve at least 0.9, where 1 is the maximum)
human RAR-related Orphan Receptor gamma (RORg), RORC (gene 6097), sequence (P51449 whole entry, looked up, the tested form may be a part): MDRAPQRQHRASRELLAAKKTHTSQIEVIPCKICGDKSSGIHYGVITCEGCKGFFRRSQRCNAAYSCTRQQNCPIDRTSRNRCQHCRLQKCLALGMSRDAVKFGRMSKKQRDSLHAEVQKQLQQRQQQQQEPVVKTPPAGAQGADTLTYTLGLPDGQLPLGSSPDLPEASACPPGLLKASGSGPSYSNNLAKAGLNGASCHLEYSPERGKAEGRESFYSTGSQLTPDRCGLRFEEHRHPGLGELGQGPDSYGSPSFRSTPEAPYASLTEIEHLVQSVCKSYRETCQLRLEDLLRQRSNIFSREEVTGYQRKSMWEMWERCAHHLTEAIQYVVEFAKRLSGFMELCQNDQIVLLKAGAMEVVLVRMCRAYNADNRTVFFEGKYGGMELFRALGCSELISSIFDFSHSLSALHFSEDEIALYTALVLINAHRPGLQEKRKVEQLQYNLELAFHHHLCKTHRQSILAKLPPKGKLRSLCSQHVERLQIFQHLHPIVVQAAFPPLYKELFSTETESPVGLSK
Summary of the method: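 Transient MRTU transfection of HepG2 (TRANS format, exogenous NR-Gal4 chimera). 24 h dosing. Total RNA → oligo(dT) RT → PCR → 6-FAM labelling → HpaI cut → CE. Gain vs DMSO.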

Measured: AC50

E-selectin (Homo sapiens), sequence (P16581 whole entry, looked up): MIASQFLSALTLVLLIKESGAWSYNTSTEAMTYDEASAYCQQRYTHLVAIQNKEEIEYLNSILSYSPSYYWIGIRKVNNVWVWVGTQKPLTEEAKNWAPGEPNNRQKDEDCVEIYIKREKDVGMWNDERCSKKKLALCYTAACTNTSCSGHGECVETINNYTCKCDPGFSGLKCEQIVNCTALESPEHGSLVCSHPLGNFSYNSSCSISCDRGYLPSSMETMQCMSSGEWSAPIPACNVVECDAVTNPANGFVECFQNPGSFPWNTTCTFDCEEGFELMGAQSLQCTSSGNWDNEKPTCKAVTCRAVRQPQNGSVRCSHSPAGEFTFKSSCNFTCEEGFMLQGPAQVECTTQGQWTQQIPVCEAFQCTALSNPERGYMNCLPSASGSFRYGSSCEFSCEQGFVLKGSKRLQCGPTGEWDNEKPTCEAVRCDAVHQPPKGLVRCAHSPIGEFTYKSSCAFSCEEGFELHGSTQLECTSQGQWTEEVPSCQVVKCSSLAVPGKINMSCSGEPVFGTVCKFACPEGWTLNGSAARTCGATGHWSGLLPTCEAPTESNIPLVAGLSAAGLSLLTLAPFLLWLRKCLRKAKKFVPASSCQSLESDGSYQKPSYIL

Cc1ccc(O)c(C)c1
active: [8] 7.99 µM
not listed: [18] | [19] | [20]
inactive: all other assays above

Nc1ccc(-c2ccc(N)cc2)cc1
active: [2] 27.5 µM
not listed: [3] | [16] | [20]
inactive: all other assays above

Clc1ccc(C(c2ccccc2Cl)C(Cl)(Cl)Cl)cc1 (stereo unspecified)
active: [4] 17.1 µM | [6] 11.4 µM | [7] 9.7 µM | [8] 10.2 µM | [9] 20.4 µM | [10] 21.5 µM | [11] 16.1 µM | [13] 26.4 µM | [14] 19.1 µM | [15] 19.5 µM
inactive: [1] | [18] | [3] | [5] | [19] | [12] | [17]

CC(C)(c1ccccc1)c1ccc(O)cc1
inactive: [1] | [18] | [3] | [19] | [12] | [17]
active: [2] 9.21 µM [middle of 4 runs] | [4] 34.7 µM | [5] 32.2 µM | [6] 39.3 µM | [7] 20 µM | [8] 39 µM | [9] 35.6 µM | [10] 39.1 µM | [11] 30.2 µM | [13] 37.5 µM | [15] 30.5 µM | [16] 32.3 µM

C[C@]12CCC(=O)C=C1CC[C@@H]1[C@@H]2CC[C@]2(C)C(=O)CC[C@@H]12
not listed: [1] | [14] | [16] | [19]
inactive: all other assays above

Sc1ccccc1
not listed: [1] | [13] | [16] | [18]
inactive: all other assays above
